Compound activity: PubChem, National Center for Advancing Translational Sciences (NCATS)
The list is not random: actives were taken first. Their share in the collection is about 12%.
L3MBTL1 block – inhibitors of human L3MBTL1; Q9Y468; AlphaScreen L3MBTL1–H3K9me1 peptide binding; Potency, µM (titrated, usually from 57.1 µM), for the others: top-dose activity, negative = inhibition, usual class: inhibitors; 230,000 compounds, 0.66% hits; also: % is scaled to controls: 0 for no effect and ±100 for the full control effect; nearly all actives have a fitted effect of over 60% in size
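AlphaScreen proximity signal between nickel-chelate acceptor and streptavidin donor beads (final 10 ug/mL) reports binding of 50 nM L3MBTL1 to 75 nM biotin-H3 K9me1 peptide; complex incubated with compounds 30 min at room temperature; cefsulodin titration as control.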
JMJD2A Tudor – JMJD2A Tudor domain (human) inhibition | O75164 | AlphaScreen JMJD2A-Tudor / H3K4me3 peptide binding | Potency, µM (titrated, usually from 114 µM), for the others: at the highest dose activity change, negative = inhibition, most hits filed as inhibitors | 390,000 compounds, 4.4% hits | AID 504339; also: % is scaled to controls: 0 for no effect and ±100 for the full control effect; nearly all actives have a fitted effect of over 50% in size
BAZ2B inh – BAZ2B (human) inhibition; Q9UIF8; 360,000 compounds, 4.4% hits; AlphaScreen BAZ2B-H3K14Ac peptide displacement; Potency, µM (titrated, usually from 114 µM), without a hit: at the top dose activity change, negative = inhibition, most hits filed as inhibitors; also: % is scaled to controls: 0 for no effect and ±100 for the full control effect; nearly all actives have a fitted effect of over 60% in size
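In this displacement format the biotinylated H3(5-23) peptide acetylated at Lys14 serves as ligand at 50 nM, with BAZ2B at 50 nM in PBS pH 7.4 containing 0.01% Tween-20. Donor and acceptor beads are 10 ug/mL final.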
HP1b chromo inh – blocks HP1-beta chromodomain binding to methylated histone tails | Potency, µM (series often up to 114 µM), without a hit: at the top dose activity change, negative = inhibition, usual class: inhibitors | AID 540317 | AlphaScreen HP1-beta / biotin-H3K9me3 peptide binding | 390,000 compounds, 0.56% hits; also: nearly all actives have a fitted effect of over 70% in size
Target sequence (P83916 whole entry, looked up): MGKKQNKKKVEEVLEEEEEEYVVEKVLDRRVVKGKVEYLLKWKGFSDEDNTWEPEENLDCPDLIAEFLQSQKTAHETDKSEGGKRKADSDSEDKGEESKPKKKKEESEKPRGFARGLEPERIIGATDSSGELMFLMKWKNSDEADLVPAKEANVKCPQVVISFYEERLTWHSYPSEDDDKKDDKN
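AlphaScreen: HP1-beta (50 nM) preformed 30 min with biotin-H3(1-18)K9me3 peptide (50 nM) in PBS pH 7.4, 0.01% Tween-20. Compound added for 30 min at RT, then streptavidin donor/nickel chelate acceptor beads (10 ug/mL) for 30 min.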
G9a inh – G9a (human) methyltransferase inhibition; Q96KQ7; AID 504332; 350,000 compounds, 8.8% hits; G9a H3K9 monomethylation, AlphaScreen, 2 h; Potency, µM (series often up to 102 µM), for the others: at the top dose activity, negative = inhibition, usual class: inhibitors; also: % is scaled to controls: 0 for no effect and ±100 for the full control effect; nearly all actives have a fitted effect of over 75% in size
Target sequence (Q96KQ7 913-1193 limits assumed): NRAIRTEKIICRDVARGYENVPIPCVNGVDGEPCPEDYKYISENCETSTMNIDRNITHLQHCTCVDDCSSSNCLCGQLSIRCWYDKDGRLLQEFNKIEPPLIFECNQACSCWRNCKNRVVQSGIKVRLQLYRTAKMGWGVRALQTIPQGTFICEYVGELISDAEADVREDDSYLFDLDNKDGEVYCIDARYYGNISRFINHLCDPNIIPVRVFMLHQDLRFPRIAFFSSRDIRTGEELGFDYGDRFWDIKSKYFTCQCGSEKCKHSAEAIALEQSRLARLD
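Quantitative HTS format: methyltransferase activity on a biotin-tagged H3K9 peptide is measured by AlphaScreen, using a rabbit anti-monomethyl-H3K9 antibody with streptavidin donor and anti-IgG acceptor beads. Final levels are 20 nM enzyme, 500 nM peptide, 20 uM SAM; 2 h RT.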
Sfp inh – Sfp phosphopantetheinyl transferase inhibition | Q9F4F7 | Biochemical Sfp PPTase activity, qHTS | Potency, µM, for the others: largest response in the series, negative = inhibition, hits mostly inhibitors | 310,000 compounds, 3.5% hits | AID 1490;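 also: the enzyme is Sfp with the accession as filed and its product quenches rhodamine fluorescence; 0% = enzyme reaction without inhibitor and -100% = no enzyme wells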
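Buffer: 50 mM Hepes-Na pH 7.6, 10 mM MgCl2, 0.01% Nonidet P-40, 0.01% BSA. Enzyme 15 nM, pre-exposed to compound 15 min; substrates then added and fluorescence change tracked over 30 min.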
An asterisk follows results filed as active; ? = inconclusive; . = no result given; ! = a repeat was not active; [ ] = remark or other dose. Calls follow the shape of the dose curve; as a rule, active = well fitted curve in the direction sought with a large enough effect; inconclusive = small, poorly fitted or top-dose-only effect, or another doubt; inactive = no such curve, though single readings can be large; an effect the other way counts as inactive or inconclusive. Potency is read from the fitted curve at half-maximal effect.

SMILES	L3MBTL1 block	JMJD2A Tudor	BAZ2B inh	HP1b chromo inh	G9a inh	Sfp inh
COc1ccc(C2Nc3ccccc3C(=O)N2Cc2ccco2)cc1COc1ccc(NC(C)=O)cc1 (stereo not drawn)	-3.3%	89.1µM*!	-5.9%	7.8%	?	?
COc1ccc(/C(C)=N/Nc2ccc(C(=O)O)cc2)cc1OC	-1.5%	-10.3%	-1.4%	46.5%	?	12.4%
Cc1ccc(-c2c(C(=O)N3CCN(c4cccc(C)c4)C(C)C3)oc(=O)c3ccccc23)cc1 (stereo not drawn)	.	?	.	-4.5%	-45.4%[59 µM]	.
Cc1ccc2c(CC(=O)NCc3ccccc3)coc2c1C	.	-17.7%	-17.8%	-14.2%	-11.8%[59 µM]	.
CC(C)=NOCc1ccc(-c2cc(-c3ccccc3)no2)cc1	.	.	.	.	.	-11.0%
COc1ccccc1N1CCN(C(=O)c2oc3ccccc3c2N)CC1	.	?	-37.4%	-17.9%	?	.
CCN1CCN(CCCN(Cc2ccco2)C(=S)Nc2ccc(C)c(Cl)c2)CC1	7.2%	-24.1%	-29.4%	26.7%	35.5µM*	-37.6%
COc1ccc(S(=O)(=O)N2CCC(N3CCCC3)CC2)cc1	.	25.1µM*	56.2µM*	-3.9%	8.91µM*	-26.0%
CCCOc1ccc(C(=O)CCN2CCCCC2)cc1	-7.7%	-13.3%	-6.7%	28.9%	17.8µM*	-26.1%
O=[N+]([O-])c1ccccc1NCc1c(O)ccc2ccccc12	.	44.7µM*	35.5µM*	?	?	?
C/C(CC(=O)NC12CC3CC(CC(C3)C1)C2)=N\NC(=O)c1cnccn1	.	-15.3%	-10.1%	27.5%	-2.3%[59 µM]	50.1µM*
CCCCN(C)CCNC(=S)Nc1ccc2nc(N3CCN(CC)CC3)cc(C)c2c1	.	-17.8%	-3.9%	-15.4%	44.7µM*	11.6%
O=C(Nc1ccc(F)cc1F)c1ccc2c(O)c(S(=O)(=O)c3ccc(Cl)cc3)c(=O)[nH]c2c1	.	-33.3%	?	28.2%	-34.3%[59 µM]	.
COc1ccc(NC(=S)NC(=O)c2cccnc2)cc1	3.6%	-22.6%	3.3%	11.0%	13.7%	-1.7%
CCN(c1ccccc1)S(=O)(=O)c1ccc(NC(=O)c2nc(SC)ncc2Cl)cc1	.	-15.3%	-13.6%	29.3%	-0.8%[59 µM]	.
O=C(OCC(=O)N1CCCCC1)c1c[nH]c(=O)[nH]c1=O	3.4%	9.2%[11.4 µM]	-7.2%	-7.5%	-8.8%	16.4%
CCC(CC)c1nnc(NC(=O)C2CC(=O)N(c3ccc4c(c3)OCCO4)C2)s1 (stereo not drawn)	?	-18.1%	?	13.0%	3.6%[59 µM]	12.8%
COc1ccc2c(c1)-c1nc(NC(=O)c3ccccc3F)sc1CC2	.	6.9%	-5.3%	68.8%	0.1%[59 µM]	.
CN(CC(=O)NCc1ccc(Cl)cc1)S(=O)(=O)c1ccc2[nH]c3c(c2c1)CCCC3	.	?	-28.7%	-2.4%	10µM*	.
CO[C@H]1COC(=O)[C@H](C)NC(=O)C/C=C\[C@@H](C)[C@H](OC)COC(=O)[C@@H](OCc2ccccc2)/C=C\[C@@H]1C	.	.	.	.	.	1.7%
CC(=O)C1=C(C)N(CC2CC2)C(=O)N[C@H]1c1cccs1	-3.7%	-10.8%	-4.0%	28.4%	17.9%	25.3%
O=C1/C(=C/c2ccco2)SC(=S)N1c1cccnc1	3.16µM*	8.91µM*	10µM*	15.8µM*	.	31.6µM*
CCCSC1=C(C#N)C(c2ccc(O)c(OC)c2)CC(=O)N1 (stereo not drawn)	.	-5.5%	10.3%	35.4%	50.1µM*	10.0%
CCCCCC(/C=N/Nc1ccc(S(=O)(=O)N2CCOCC2)cc1[N+](=O)[O-])=C\c1ccccc1	.	?	?	?	11.2µM*	5.4%
O=C(O)c1cccc(Cl)n1	-12.8%	-0.7%[11.4 µM]	-22.1%	11.0%	39.8µM*	-3.2%
SMILES	L3MBTL1 block	JMJD2A Tudor	BAZ2B inh	HP1b chromo inh	G9a inh	Sfp inh
O=C(NCc1ccco1)c1ccccc1-c1nc(-c2ccccc2)no1	.	-20.8%	56.2µM*	-5.0%	-5.7%	4.4%
Cc1ccc(OCC(=O)Nc2ccc3nc(SCC(=O)N(C)c4ccccc4)sc3c2)cc1	.	-26.8%	-19.6%	8.8%	2.6%[59 µM]	.
CN(C)C(=S)Nc1nc2ccccc2s1	?	3.55µM*	-37.4%	?	-10.4%[0.501 µM]	14.1µM*
COC(=O)c1ccc(OC(=O)CCS(=O)(=O)c2ccc(C)cc2)cc1	-1.1%	-5.5%	0.0%	27.3%	35.5µM*	.
CCCCN1CCC2C=CCC(C(=O)O)C2C1=O (stereo not drawn)	.	-20.7%	.	27.9%	.	7.2%
O=C1NN(c2ccccc2)C(=O)/C1=C\c1ccc(-c2cc([N+](=O)[O-])ccc2O)o1	?	50.1µM*	31.6µM*	44.7µM*	.	79.4µM*
O=C(O)c1ccc2c(c1)[C@@H]1C=CC[C@@H]1[C@H](c1ccccn1)N2	.	6.31µM*	.	?	.	.
COc1ccc(OC)c([C@@H]2Nc3ccc(C(=O)O)cc3[C@@H]3C=CC[C@@H]32)c1	.	?	-25.4%	0.0%	?	.
COc1ccc(C2CC(=O)c3cc(-c4nc(-c5cccc(Cl)c5)cs4)c(=O)[nH]c3C2)cc1 (stereo not drawn)	.	-1.0%	1.3%	52.9%	-7.0%[59 µM]	.
C/C(=N\Nc1nccnc1Cl)c1ccc(Br)cc1	-1.4%	-19.9%	-1.2%	3.9%	4.0%	8.2%
COc1ccc(NC(=O)CN2CCN(CC(=O)Nc3ccccc3Cl)CC2)c(OC)c1	.	-12.3%	-1.5%	29.5%	44.7µM*	16.4%
CCC(C)c1ccc(OCC(=O)Nc2ccc(-c3nc4ncccc4o3)cc2)cc1 (stereo not drawn)	.	-12.0%	-11.9%	36.2%	-6.7%[59 µM]	.
CCOc1ccc(C(=O)NCCc2sc(-c3ccc(OC)c(OC)c3)nc2C)cc1	.	-14.8%	-4.6%	12.4%[57 µM]	17.5%[59 µM]	.
COc1cccc(Nc2ncc3nc(CCc4ccccc4)c(=O)n(C[C@H]4CCCO4)c3n2)c1	.	.	.	.	6.0%[12.7 µM]	7.1%
Cc1ccn2c(Nc3ccc4c(c3)OCCO4)c(-c3ccc(Cl)s3)nc2c1	.	?	-31.0%	?	?	.
Cc1nc(C)c(-c2csc(Nc3cccc(O)c3)n2)s1	-16.6%	-25.4%	?	12.0%	50.1µM*	-7.2%
